Test results from article PMC4336329 (PLoS ONE, 2015).
About 14,000 (4.5%) of roughly 310,000 compounds showed an effect of 50% or more. The effect is printed as a negative number. Only a selection was taken, and strong results are over-represented in it overall.

target: human ether-à-go-go-related gene (hERG) potassium channel (human, UniProt Q12809); assay: primary screen, population patch clamp on CHO cells stably expressing hERG; higher = less effect of the substance
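Note: peak tail current of the secondary pulse compared with the same well before compound.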

human ether-à-go-go-related gene (hERG) potassium channel, sequence (Q12809 whole entry, looked up): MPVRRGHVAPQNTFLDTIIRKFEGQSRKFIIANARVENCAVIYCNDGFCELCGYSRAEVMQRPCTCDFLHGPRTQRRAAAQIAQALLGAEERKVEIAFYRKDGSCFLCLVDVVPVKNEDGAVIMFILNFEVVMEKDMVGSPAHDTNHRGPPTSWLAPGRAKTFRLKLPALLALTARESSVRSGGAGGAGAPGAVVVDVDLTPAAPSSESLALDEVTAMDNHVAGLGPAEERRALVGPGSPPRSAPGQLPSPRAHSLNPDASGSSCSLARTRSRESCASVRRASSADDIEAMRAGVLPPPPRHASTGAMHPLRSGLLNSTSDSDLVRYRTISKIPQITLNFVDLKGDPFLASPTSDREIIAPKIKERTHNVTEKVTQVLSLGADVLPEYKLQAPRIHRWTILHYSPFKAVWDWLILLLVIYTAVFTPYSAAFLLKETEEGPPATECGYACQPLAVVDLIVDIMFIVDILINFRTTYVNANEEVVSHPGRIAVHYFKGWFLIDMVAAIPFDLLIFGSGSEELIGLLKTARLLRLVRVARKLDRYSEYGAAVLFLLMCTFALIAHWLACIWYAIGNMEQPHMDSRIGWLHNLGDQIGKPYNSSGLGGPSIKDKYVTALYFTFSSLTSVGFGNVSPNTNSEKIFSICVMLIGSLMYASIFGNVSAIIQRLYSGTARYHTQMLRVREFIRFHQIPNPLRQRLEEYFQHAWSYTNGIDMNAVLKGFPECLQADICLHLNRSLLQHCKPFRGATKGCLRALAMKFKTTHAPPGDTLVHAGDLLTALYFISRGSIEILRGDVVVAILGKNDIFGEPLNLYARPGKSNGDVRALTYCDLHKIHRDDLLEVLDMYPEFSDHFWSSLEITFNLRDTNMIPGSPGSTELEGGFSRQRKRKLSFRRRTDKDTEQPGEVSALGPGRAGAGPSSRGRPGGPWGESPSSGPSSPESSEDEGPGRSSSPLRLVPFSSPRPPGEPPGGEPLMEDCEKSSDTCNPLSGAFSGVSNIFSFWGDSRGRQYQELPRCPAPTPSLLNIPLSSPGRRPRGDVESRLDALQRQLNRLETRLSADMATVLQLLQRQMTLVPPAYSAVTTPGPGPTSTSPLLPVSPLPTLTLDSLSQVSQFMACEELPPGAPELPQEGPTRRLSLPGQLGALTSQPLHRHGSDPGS

Structure (SMILES) | hERG current change (%, negative = inhibition) at 10uM
Cc1n[nH]c(C)c1S(=O)(=O)N(C)Cc1ccco1 | 2.13%
COc1ccc(C(=O)N2CCN(c3cnn(-c4ccccc4)c(=O)c3Cl)CC2)cc1 | -71.3%
COC(=O)c1ccc(Cn2nc(C)c(Cl)c2C)o1 | 8.75%
CCOc1ccc(C(=O)c2cnc3ccccc3c2N2CCN(CC)CC2)cc1 | -65.5%
Cc1ccc(OCC(=O)Nc2ccc(C(N)=O)cc2)cc1 | 16.5%
O=C(Nc1nccs1)C1CCCN1/C=C/C(=O)C(F)(F)F (centres unmarked) | 13.9%
O=C(NCCN1CCOCC1)C1CCC(=O)N1Cc1ccc(F)cc1 (centres unmarked) | 1.05%
N=c1c2c(ncn1CCCO)Oc1c(ccc3ccccc13)C2c1ccccc1 (centres unmarked) | -70.4%
O=S(=O)(c1ccccc1)c1ncc(C(F)(F)F)cc1O | 9%
O=C(N/N=C/c1cccnc1)c1ccc(Cn2cc([N+](=O)[O-])cn2)o1 | -8.7%
COc1cc(COCC(O)CN2CCN(Cc3ccc4c(c3)OCO4)CC2)cc(OC)c1OC.Cl (centres unmarked) | -0.319%
O=C(Nc1c(C(=O)N2CCOCC2)cnn1-c1ccccc1)c1ccc(F)cc1 | 13.8%
Cc1cc(N2CCCCC2)nc2c(C)cccc12 | 15%
CCCCOC(=O)c1ccc(NC(=O)CSC2=Nc3ccccc3C3CC=NN23)cc1 (centres unmarked) | 15.4%
Cc1[nH]c2ccccc2c1C(c1ccccn1)N1CCC(C(N)=O)CC1 (centres unmarked) | -11.4%
O=C(Nc1ccc(F)cc1)Nc1cc(S(=O)(=O)N2CCOCC2)ccc1N1CCCC1 | -97.4%
COC(=O)C(C)(C(=O)OC)c1ccccc1[N+](=O)[O-] | 7.93%
Cn1c(=O)c2c(ncn2CCOc2ccc(F)cc2)n(C)c1=O | 12.3%
Cc1c(Nc2c3ccccc3nc3ccccc23)c(=O)n(-c2ccccc2)n1C | -71%
CCCN(C(=O)CSCc1ccccc1C)c1c(N)n(Cc2ccccc2)c(=O)[nH]c1=O | -4.64%
COc1ccc(COCC(O)CN(Cc2ccccc2)C(C)C)cc1OC (centres unmarked) | 0.398%

Structure (SMILES) | hERG current change (%, negative = inhibition) at 10uM
O=C(COc1ccccc1)NC1CCSC1=O (centres unmarked) | -72.9%
O=C(O)c1ccccc1NC(c1ccccc1)c1ccc(Cl)cc1 (centres unmarked) | 19.8%
CCN1CCN(c2cc(C)c3cc(NC(=S)NCCN(C)C)ccc3n2)CC1 | 3.21%
CN(CCOc1ccccc1)C(=O)c1ccc(F)c(S(=O)(=O)N2CCOCC2)c1 | -10.8%
FC(F)(F)c1cc(-c2ccc(Cl)cc2)nc(NCc2cccnc2)n1 | 3.07%
COc1cc(/C=C(\C#N)C(=O)Nc2ccccc2F)ccc1OCCN1CCOCC1 | -64.6%
COc1ccc(CCNC2CC(=O)N(CCc3ccccc3)C2=O)cc1OC (centres unmarked) | 0.286%
CC(=O)Oc1cccc(C(=O)Nc2ccccc2NC(=O)c2cccc(OC(C)=O)c2)c1 | 9.7%
O=c1c2ccccc2cnn1Cc1n[nH]c(=S)n1-c1ccc(Cl)cc1 | 14.5%
OCC1(Cc2ccccc2F)CCCN(CCc2ccccc2)C1 (centres unmarked) | -74.8%
Cc1nc2cc(-c3cccc(F)c3)nn2c(C)c1CCC(=O)NC(C)CCc1ccco1 (centres unmarked) | -70.6%
Cc1nc(N2CCN(C(=O)c3ccco3)CC2)c2c3c(sc2n1)CC(C)CC3 (centres unmarked) | -63.9%
Cc1ccccc1NC(=O)/C(C#N)=C\c1cccnc1 | -16.3%
COc1ccc(/C=N/NC(=O)c2ccc(CN3c4cccc5cccc(c45)S3(=O)=O)cc2)cc1 | 4.03%
Cc1cc(C)nc(N(C#N)CC(=O)c2ccccc2)n1 | -42.9%
CC(=O)NS(=O)(=O)c1ccc(NC(=O)/C=C/c2cn(-c3ccccc3)nc2-c2ccccc2)cc1 | 34%
CC(C(=O)NCc1ccc2c(c1)OCO2)c1ccc([N+](=O)[O-])cc1 (centres unmarked) | -13.6%
COc1c2c(nc3occc13)C(CC=C(C)C)(OC)C(O)CC2 (centres unmarked) | 5.5%
Cc1c(CC(=O)NCCCC(=O)O)c(=O)oc2cc3c(cc12)CCC(C)(C)O3 | -64.5%
O=C(NCc1ccccc1)c1cccn(Cc2ccccc2)c1=O | -29.3%
COc1ccc(OCC(=O)N2CCN(C(=O)c3cccs3)CC2)cc1 | -43.3%

Structure (SMILES) | hERG current change (%, negative = inhibition) at 10uM
COc1ccccc1N1CCN(c2ccc3ccccc3n2)CC1 | -36.5%
COc1ccc(Nc2cc(Nc3ccccc3)ncn2)cc1 | 11.5%
Cc1ccccc1NS(=O)(=O)c1ccc(C(=O)NCCCN2CCOCC2)cc1 | 9.08%
CC(=O)n1cc(N(C(=O)CCl)c2ccccc2)c2ccccc21 | 1.19%
Cc1cc(=O)[nH]c(N2CCN(C(=O)c3ccco3)CC2)n1 | 14%
C[C@@H]1CC=C[C@H]2[C@H]1C(=O)N(Cc1ccccc1)[C@H]2c1ccc(-c2ccc(F)cc2)cc1F | -0.198%
Cc1ccc2oc(-c3ccccc3)nc2c1 | 11.3%
CN1C(=O)c2cccc3c(Br)ccc(c23)C1=O | -16.2%
COc1ccc(C(=O)NCc2ccccc2OC)cc1 | -10.3%
Cc1c(CC(=O)N2CCN(C(=O)C3COc4ccccc4O3)CC2)c(=O)oc2cc(O)c(Cl)cc12 (centres unmarked) | -52.4%
CCN(CC)c1nc(C(N)=O)cc(-c2ccccc2)n1 | -0.608%
CC(C)(C)OC(=O)CC[C@@H](C(=O)NCCCCCCCCCCC(=O)N1CCN(C(=O)OC(C)(C)C)CC1)n1cc(CCCCCNC(=O)OC(C)(C)C)nn1 | 4.12%
O=C(NC1CCCC1)c1cc(-c2ccc(Cl)cc2Cl)on1 | 7.16%
O=C(CCc1nnc2ccc(NCc3ccc(F)cc3)nn12)N1CCC2(CC1)OCCO2 | -0.229%
C=CCn1c(O)c(C(C)=NC2CC2)c(=O)[nH]c1=O | 9.27%
O=C(NCCN1CCOCC1)c1ccc(CS(=O)(=O)c2ccc(Br)cc2)o1 | -2.9%
Cc1cnc(C(=O)Oc2ccc(-c3ccccc3)cc2)cn1 | 16.8%
COc1cccc(C(c2c(NC(=O)c3ccccc3)sc(C)c2C)N2CCN(C)CC2)c1 (centres unmarked) | -17.6%
Nc1nc(SCC(=O)NCCN2CCOCC2)nc2sc3c(c12)CCC3 | -65.9%
COc1ccc(C(=O)N2C(=S)NC(=O)/C2=C\c2ccc(C)cc2)cc1 | -2.42%
CCCCn1c(CCCNC(=O)CC)nc2ccccc21 | -37.3%

Structure (SMILES) | hERG current change (%, negative = inhibition) at 10uM
CCCN1CCN(S(=O)(=O)c2cn(C)nc2C)CC1 | 22%
CNC(=O)c1ccsc1NC(=O)CCS(=O)(=O)c1ccc(Cl)cc1 | -18.1%
Cc1ccc(OC(=O)CCC(=O)Nc2ccc(C(N)=O)cc2)cc1 | 18.2%
CC1(C)CC(=O)c2c(O)cc(OCC(=O)Nc3ccc(CCO)cc3)cc2O1 | -21.4%
O=C(NCc1cccnc1)Nc1ccc(Cl)c(Cl)c1 | -0.174%
c1ccc2c(C3=NNC(=NC4CC4)SC3)c[nH]c2c1 | -20.1%
CCNC(=O)CC1C(=O)N(c2cccc(OC)c2)C(=O)N1CCOC (centres unmarked) | 8.39%
CCN1CC(CN(C)Cc2cn(-c3cccc(C)c3)nc2-c2cccc(F)c2)CC1=O (centres unmarked) | -31.7%
O=C(Nc1ccncc1)c1ccc([N+](=O)[O-])cc1Cl | -3.15%
Nc1c(C(=O)CCC(=O)O)oc2ccc(Cl)cc12 | -9.4%
CC(C)c1ccc(OCC(O)CNC(C)c2ccccc2)cc1.Cl (centres unmarked) | -65.3%
CN(Cc1ccccc1)C(=O)c1cccc(C(=O)N(C)Cc2ccccc2)c1 | -3.07%
O=C(c1cc([N+](=O)[O-])ccc1N1CCCC1)N1CCCC1 | -0.904%
CCc1ccc(NC(=O)C2CCN(c3ncnc4c3nc3n4CCCCC3)CC2)cc1 | -6.35%
CCOCCOC(=O)c1ccc(-n2cnc(C)n2)nc1 | 16.3%
O=C(O)c1cn(Cc2ccccc2)c2ccccc2c1=O | -79.3%
COc1ccc(S(=O)(=O)NCc2cccnc2)cc1C(=O)Nc1ccccc1 | -47.9%
O=[N+]([O-])c1cccc(N(CC2CO2)S(=O)(=O)c2ccccc2)c1 (centres unmarked) | -5.4%
Cc1cc(C)c2[nH]c(O)c(N=NC3=NC(=O)CS3)c2c1 | -19.6%
Cc1ccc2nc(N(CCCN(C)C)C(=O)CCc3ccccc3)sc2c1.Cl | -66%
